# Screen size: about 420,000 compounds; about 64,000 (15%) were called active. Another 27% or so got no clear call; they are omitted. Not all results are given here. A number with no mark means an inactive call. Calls follow the shape of the dose curve; as a rule, active = well fitted inhibition curve with a large enough effect; inconclusive = small, poorly fitted or top-dose-only effect; inactive = flat fitted curve, though single readings scatter.
# Test: qHTS for Inhibitors of human tyrosyl-DNA phosphodiesterase 1 (TDP1): qHTS in cells in absence of CPT; also: nearly all actives have a fitted effect of over 55% in size
# Details: DT40 Tdp1-/- hTDP1 cells, no CPT, ATP luminescence, 48 h; activity change, negative = growth inhibition: at 46.2 µM (top of the series)
# Summary of the method: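 Camptothecin absent (DMSO only). Human TDP1-complemented DT40 knockout cells, 400 cells/well, 37 °C for minimum 48 hr; ATP measured via CellTiter-Glo, 30 min dark incubation, luminescence.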
# % is scaled to controls: 0 for no effect and ±100 for the full control effect; potency is read from the fitted curve at half-maximal effect.
SMILES,"activity change, negative = growth inhibition",Potency
O=C1OCC2=C1C(c1ccccc1)CC(=O)N2c1cccc(F)c1 (centres undefined),-21.1%,
Cc1cccc(-n2cc(CN3CCN(C(=O)c4ncn[nH]4)CC3)c(-c3cccc(F)c3)n2)c1,-1.1%,
O=C(NCCCN1CCOCC1)c1cc2c(s1)CCC2,-0.232%,
CC(Sc1nncn1C)C(=O)Nc1ccccc1-c1ccccc1 (centres undefined),-0.357%,
Cn1nnnc1NCc1ccc(Cl)c(Cl)c1,-15%,
CCOc1ccc(Br)cc1S(=O)(=O)N1CCC(C(=O)O)CC1,,inactive
Cc1ccc(S(=O)(=O)NCc2csc(C)n2)c(C)c1,2.86%,
COc1cc2c(cc1OC)C(c1ccncc1)CC(=O)N2 (centres undefined),,inactive
Cc1ccc(Sc2ccc(NC(=O)c3ccc(F)cc3)cc2C#N)cc1,,11.6 µM (active)
COc1ccc(-n2cnc3cc(C(=O)NC4CCCC4)ccc32)cc1,-25.9%,
CCOC(=O)N1CCN(C(=O)C(C)NC(=O)c2ccco2)CC1 (centres undefined),1.25%,
CCCCN(CC)CCNC(=O)c1[nH]c(C)c(C(C)=O)c1C,1.12%,
COc1ccccc1NC(=O)CC(NCCN(C)C)C(=O)O (centres undefined),15.9%,
CCCCc1c(O)nc2n(c1=O)CCS2,-13.1%,
C=CCNC(=S)NNC(=O)c1ccc(Br)o1,-3.32%,
COc1ccc(CNC(=O)c2ccc(-c3cccnc3)c3ccoc23)cc1OC,,18.4 µM (active)
COc1ccccc1CNC(=O)C1CCN(C(=O)[C@@H]2Cc3ccccc3CN2)CC1,5.32%,
COc1ccc(C(C(=O)NC2CCCCC2)N(C(=O)CCl)c2ccccc2Cl)cc1 (centres undefined),,14.6 µM (active)
O=C(c1cccs1)N1CCN(C(=O)N2CCOCC2)CC1,5.43%,
CCn1c(=S)sc2c(=O)n(CC(=O)Nc3ccc(OC)cc3)c(C)nc21,8.25%,
O=C(O)c1ccccc1-c1ccccc1C(=O)NCCc1ccccc1,-3.96%,
Cn1c(=O)c2cc(S(=O)(=O)NCCC(=O)Nc3ccc(F)cc3F)ccc2n(C)c1=O,-27.1%,
Cc1ccc(-n2c(SCC(=O)Nc3ccc4c(c3)OCO4)nnc2-c2ccoc2C)cc1,-24.3%,
COc1cccc(NC(=O)N2CCC(NC(=O)C(Cc3cccc(C)c3)NC(C)=O)CC2)c1 (centres undefined),19.9%,
CCC(C)Nc1oc(-c2ccc(COc3ccc(Cl)cc3)o2)nc1C#N (centres undefined),,23.1 µM (active)
COc1ccc(S(=O)(=O)N2CCC(C(=O)N3CCOCC3)CC2)cc1OC,-12%,

SMILES,"activity change, negative = growth inhibition",Potency
NC(=O)CSc1nc2c(oc3ccccc32)c(=O)n1Cc1ccccc1,-16.9%,
C=CCOc1c(Br)cc(/C=N\n2nnnc2N)cc1OC,-11.6%,
O=[N+]([O-])c1ccc2c(c1)C(O)n1nc(-c3ccccc3)nc1S2 (centres undefined),-9.02%,
C=CCn1c2c(c3ccccc31)CCC2,-24.3%,
CCn1c(C(C)NC(=O)c2ccc(C)cc2)n[nH]c1=S (centres undefined),-9.48%,
CCOC(=O)C1(CCOC)CCN(Cc2ccc(C(=O)OC)cc2)CC1,-24.2%,
O=C(NCc1ccccc1Cl)c1csc2c1CCCCC2,-22%,
Cc1ccc2nc(COc3cccc(NC(=O)c4ccccc4Cl)c3)cc(=O)n2c1,-18.2%,
Oc1ccccc1C=NC1CCCCC1N=Cc1ccccc1O (centres undefined),7.72%,
COC(=O)c1ccc2c(=O)n(CC3CCCO3)c(=S)[nH]c2c1 (centres undefined),-7.54%,
NC(N)=N/N=C/c1ccc(Cl)c([N+](=O)[O-])c1,,10.3 µM (active)
CC(C)(C)c1cc(C(=O)N/N=C/c2ccc([N+](=O)[O-])s2)n[nH]1,,11.6 µM (active)
CCCCCCn1c(CN2CCCCC2)nc2c1c(=O)n(C)c(=O)n2C,,20.6 µM (active)
O=S(=O)(c1cccc(C(F)(F)F)c1)N1CCN(c2cnccn2)CC1,-22.1%,
Cc1cc(Br)cn2c(Cc3cccc(F)c3)c(-c3cccc(Br)c3)nc12,,23.1 µM (active)
O=C(NCCCN1CCOCC1)c1ccccc1NS(=O)(=O)c1ccc(F)cc1,-3.35%,
COc1ccc(C2=NN(C(C)=O)C(c3ccccc3)C2)cc1 (centres undefined),-9.61%,
O=C(NCc1ccc2c(c1)OCO2)c1sccc1Br,,inactive
CCCCN1C(=O)/C(=C(/C#N)C(N)=O)c2ccccc21,-2.74%,
COC(=O)c1sc2[nH]c(=S)n(N)c(=O)c2c1C,-7.88%,
O=C(OCc1cc(Cl)ccc1OC(F)F)c1cccnc1,-12.6%,
CCOC(=O)CCCNC(=O)CN1C(=O)NC(CCc2ccccc2)C1=O (centres undefined),1.07%,
CCOc1ccc(C(=O)NC(C(=O)NCc2ccccn2)C(C)C)cc1 (centres undefined),-22.4%,
COc1cccc(-c2nc(CS(=O)(=O)CC(=O)N3CCN(c4cc(C)ccc4C)CC3)c(C)o2)c1,,3.66 µM (active)
Cn1c(=O)c2c(nc(N3CCOCC3)n2CCNC2=NCCC2)n(C)c1=O,-1.9%,
COc1cccc(CNCCc2c[nH]c3ccccc23)c1OCc1ccccc1F,,20.6 µM (active)

SMILES,"activity change, negative = growth inhibition",Potency
COc1ccc(-c2nc3nc(C)cc(C)n3c2Nc2c(C)cccc2C)cc1,,18.4 µM (active)
CCN(CC)CCn1c(=S)[nH]c2ncccc2c1=O,1.26%,
Cc1cc(=O)n2nc(N3CCCC3C(=O)NCCCN3CC(C)CC(C)C3)sc2n1 (centres undefined),-6.94%,
O=C(c1cc(C2CCCCN2S(=O)(=O)c2ccccc2)on1)N1CCOCC1 (centres undefined),-2.63%,
COc1ccc(OC)c(/C(C)=N\NC(=O)c2cc3cc(Cl)ccc3n2C)c1,,4.61 µM (active)
Cc1ccc(C(=O)N/C(=C\c2cccs2)C(=O)NCCc2ccccn2)cc1C,-26.9%,
CC(=O)NCC(=O)N1CCC(n2nccc2NC(=O)CCCc2ccccc2)CC1,-7.46%,
CSc1ccc(NC(=O)/C=C/C(=O)O)cc1,-18.4%,
COc1ccc2c(c1)N(C)/C(=C1/SC(=S)N(NC(C)=O)C1=O)S2,0%,
Cc1cccc(OCC(=O)OCC(=O)Nc2ccc(Cl)cn2)c1,-2.9%,
O=C(NCc1cccs1)C1CCN(S(=O)(=O)c2ccc(Cl)cc2)CC1,-22.1%,
O=C(Nc1nnc(SCc2ccc(Cl)cc2Cl)s1)C1COc2ccccc2O1 (centres undefined),-6.33%,
CCN1CCN(C2CCCCC2NS(=O)(=O)c2ccc(Cl)cc2)CC1 (centres undefined),4.44%,
Cc1cnc(C(=O)N2CCCC(N3CCN(c4ccccc4F)CC3)C2)cn1 (centres undefined),-24.2%,
CC12CCC(=O)N1C(C(=O)Nc1ccc(F)c(F)c1F)CS2 (centres undefined),-2.89%,
CSc1nc(C)nc2c1c(=O)n(C)c(=O)n2C,-4.7%,
Cc1ccc(C(=O)N2CCc3cc(CNC(=O)c4ccc(Br)cc4)ccc32)cc1,,14.6 µM (active)
Cc1ncc2c(c1CNS(=O)(=O)N(C)C)CCN(C(=O)c1ccccc1F)C2,-14.2%,
CC1CC(=O)N(CC(=O)Nc2cccc(Cl)c2)c2ccccc2S1(=O)=O (centres undefined),-4.87%,
COC(=O)C1=C(C(=O)OC)[C@@H]2N(Cc3ccccc3)c3ccccc3[C@@]23C[C@@H](C(=O)OC)N(S(=O)(=O)c2ccc(C(F)(F)F)cc2)C3=N1,-22.1%,
COc1ccccc1Cn1c(=S)[nH]c2cc(C(=O)N3CCN(C)CC3)ccc2c1=O,-26.3%,
Cc1ccc(NS(=O)(=O)c2ccc(C)c(NC(=O)COc3ccc4ccccc4c3)c2)c(C)c1,,16.4 µM (active)
COc1ccccc1OCCNC(=O)CCNC(=O)c1ccccc1Cl,4.86%,
Cc1cc2oc(=O)cc(CN3CCN(S(=O)(=O)c4cccs4)CC3)c2cc1C(C)C,,20.6 µM (active)
CCOC(=O)N1CCC(NC(=O)c2ccc3nc(N4CCOCC4)sc3c2)CC1,-11%,
COc1ccc(NC(=O)C2CCC(CNS(=O)(=O)c3csc(C(N)=O)c3)CC2)cc1OC (centres undefined),18.6%,

SMILES,"activity change, negative = growth inhibition",Potency
COC(=O)c1c(NC(=O)c2ccccc2F)sc2c1C(C(=O)OC)CC2 (centres undefined),,11.6 µM (active)
CC(C)Oc1ccc(Oc2ccc(C(F)(F)F)cn2)cc1,-8.56%,
CCOC1CS(=O)(=O)CC1OCC (centres undefined),2.48%,
Cc1cc(C)nc(N/N=C/c2ccc([N+](=O)[O-])o2)n1,,16.4 µM (active)
CCOC(=O)N1CCC(c2cc(=O)n(-c3ccccc3)[nH]2)CC1,-26.9%,
Cc1[nH]c(C)c(S(=O)(=O)N2CCN(c3cccc(C(F)(F)F)c3)CC2)c1C(=O)N1CCCCC1,,10.3 µM (active)
Cc1ccc2cccc(NC(=O)c3ccc(OC(C)C)cc3)c2n1,,29.1 µM (active)
O=C(O)C1CCC(CNS(=O)(=O)c2ccc(Br)cc2)CC1 (centres undefined),18.6%,
CCN1C(=NCCc2cccnc2)N[C@@H](c2ccccc2)[C@H](C(=O)OC)[C@H]1C,-24.1%,
CC(=O)c1ccc(OCC(O)CN2CCN(S(=O)(=O)c3cccc(Br)c3)CC2)cc1 (centres undefined),-22.2%,
COc1ccc(C)cc1Nc1nc(-c2c(C)[nH]c3ccccc23)cs1,-22.6%,
O=C(CN1CCOCC1)Nc1ccc(NC(=O)CN2CCOCC2)c(Cl)c1,-7.28%,
CNC(=O)c1ccsc1NC(=O)c1ccc(S(=O)(=O)N2CCOCC2)cc1,,23.1 µM (active)
CC(=O)N1CSCC1C(=O)O (centres undefined),2.18%,
Cc1cc(OC(C)C(=O)Nc2sc3c(c2C(N)=O)CCCC3)ccc1Cl (centres undefined),-23.9%,
C=CCc1ccccc1OCC(O)CN1CCN(CCO)CC1 (centres undefined),20.7%,
COc1ccc(S(=O)(=O)N2CCN(CC(=O)NCC3(N4CCOCC4)CCCCC3)CC2)cc1,-5.53%,
Cc1ccc(OCC(=O)Nc2ccc(N3CCN(C(=O)c4ccco4)CC3)cc2)c(C)c1,,8.2 µM (active)
COc1ccc(NC(=S)N2CCC(NC(=O)c3cccc(F)c3)CC2)cc1,-22.5%,
CCCOc1ccc(NC(=O)C2CCCNC2=O)cc1 (centres undefined),0.653%,
COc1ccccc1N1CCN(Cc2nnnn2CCc2ccccc2)CC1,-21.4%,
Cc1cccc(NC(=O)N2CCCCCC2)c1C,17.4%,
COC(CCN(C)C)(c1ccccc1)c1ccccc1,-6.55%,
CCOC(=O)c1cc2occc2n1CC(=O)N1CCN(C(=O)c2ccco2)CC1,-21.7%,
C/C=C(\C)C(=O)O[C@H]1CC(C)=C2C(=O)C=C(C)C2[C@@H]2OC(=O)[C@@](C)(OC(=O)C=C(C)C)C21 (some centres undefined),5.36% [at 9.04 µM],
O=C(Nc1cc(S(=O)(=O)N2CCOCC2)ccc1OCC(F)(F)F)c1ccc(N2CCCC2=O)cc1,-18.2%,
